Assay outcomes: PubChem BioAssay, National Center for Advancing Translational Sciences (NCATS)
SARS PLpro yeast = blocks SARS-CoV papain-like protease in a yeast assay; S. cerevisiae expressing SARS-CoV PLpro, growth rescue; hit rate 0.19% among 330,000; Potency, µM (titrated, usually from 32.9 µM), inactives show at the top dose activity, positive = growth rescue, usual class: activators; calls by dose curve; note: 0% is about no effect; nearly all actives have a fitted effect of over 55% in size
Pf growth 96h = inhibits malaria parasite growth, 96 h; P. falciparum luciferase reporter growth, 96 h; Potency, µM (series often up to 28.7 µM), without a hit: top-dose activity change, negative = inhibition, usual class: inhibitors; hit rate 6.9% among 320,000; note: % is set by controls: 0 for no effect and ±100 for the full control effect
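Erythrocytes infected with luciferase-expressing P. falciparum were dispensed at 2% hematocrit and 0.05% parasitemia (final), then incubated with compounds 96 hours at 37 C in 5% CO2. Luminescence after detection reagent addition reported growth.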
Pf growth 48h = inhibits P. falciparum growth in the first generation, 48 h; Potency, µM (highest dose often 28.7 µM), inactives show at the top dose activity change, negative = inhibition, most hits filed as inhibitors; hit rate 5.9% among 310,000; P. falciparum luciferase growth in erythrocytes, 48 h; note: % is set by controls: 0 for no effect and ±100 for the full control effect
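Erythrocytes infected with P. falciparum carrying an integrated firefly luciferase reporter (2% hematocrit, 0.1% parasitemia final) were exposed to compounds in RPMI 1640 with 0.5% Albumax at 37 C, 5% CO2. Growth inhibition was scored as reduced luminescence.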
Sm TGR inh = blocks Schistosoma mansoni thioredoxin glutathione reductase; Q962Y6; purified TGR, DTNB reduction, TNB absorbance 405 nm; Potency, µM (series often up to 114 µM), without a hit: at the top dose activity change, negative = inhibition, most hits filed as inhibitors; hit rate 3% among 360,000; note: % is set by controls: 0 for no effect and ±100 for the full control effect; nearly all actives have a fitted effect of over 60% in size
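Kinetic colorimetric format: TGR-catalysed, NADPH-driven DTNB reduction monitored via TNB absorbance. Enzyme dispensed at 20 nM; compound exposure 15 min at room temperature before reaction start.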
Numbers without * were called inactive; ! = not active in a repeat. In the library only some 12% were active in any assay of this set; here they are far more common. Unless noted, calls come from the whole dose curve; as a rule, active = well fitted curve in the direction sought with a large enough effect; inconclusive = small, poorly fitted or top-dose-only effect, or another doubt; inactive = no such curve, though single readings can be large; an effect the other way counts as inactive or inconclusive. Potency is the fitted concentration of half-maximal effect.

Results for CC(C)CN(CC(C)C)S(=O)(=O)N1CCC(C(=O)NC2CCCCCCC2)CC1 ?
SARS PLpro yeast: 2.1%; Pf growth 96h: 11.7µM*; Pf growth 48h: inconclusive; Sm TGR inh: -10.7%

How did O=C(O)CC1S/C(=N/N=C/c2ccccn2)NC1=O (centres undefined) do in these assays?
SARS PLpro yeast: 18.2%; Pf growth 96h: inconclusive; Pf growth 48h: 5.22µM*; Sm TGR inh: 33.0%

How did O=C(CCC(=O)c1cccs1)OCC(=O)c1ccccc1F do in these assays?
SARS PLpro yeast: 4.5%; Pf growth 96h: inconclusive; Pf growth 48h: 22.9%; Sm TGR inh: 1.3%

What do the screens show for `CC(=O)Nc1ccc(Nc2nnc(-c3ccc(C)c(S(=O)(=O)NCC4CCCO4)c3)c3ccccc23)cc1` (centres undefined)?
SARS PLpro yeast: 1.4%; Pf growth 96h: 1.17µM*; Pf growth 48h: 1.04µM*; Sm TGR inh: -0.8%

How did Cc1ccc(CNC(=O)C2CC(c3cccc([N+](=O)[O-])c3)=NO2)cc1 (centres undefined) do in these assays?
SARS PLpro yeast: 0.9%; Pf growth 96h: 42.3%; Pf growth 48h: 2.62µM*; Sm TGR inh: 0.0%

How did CCN(c1ccccc1C)S(=O)(=O)c1nnc(NC(=O)c2ccco2)s1 do in these assays?
SARS PLpro yeast: -6.0%; Pf growth 96h: inconclusive; Pf growth 48h: inconclusive; Sm TGR inh: 20µM*!

What do the screens show for `Cn1c(SCC(=O)NCc2ccccc2)nnc1-c1ccc(NC(=O)CCc2ccccc2)cc1`?
SARS PLpro yeast: 1.0%; Pf growth 48h: inconclusive; Sm TGR inh: -0.3%

What do the screens show for `O=C(O)/C=C/C(=O)NNC(=O)c1cc(-c2ccccc2)n[nH]1`?
SARS PLpro yeast: -4.6%; Pf growth 96h: -12.8%; Pf growth 48h: 6.2%; Sm TGR inh: 39.8µM*

How did Cc1cc(C)n(-c2nc(NC(C)(C)C)nc(NC(C)(C)C)n2)n1 do in these assays?
SARS PLpro yeast: 2.2%; Pf growth 96h: 15.8%; Pf growth 48h: inconclusive; Sm TGR inh: 5.8%

How did CCN(CC)CCN(C(=O)CCS(=O)(=O)c1ccccc1)c1nc2cc3c(cc2s1)OCO3 do in these assays?
SARS PLpro yeast: -3.3%; Pf growth 96h: 23.4%; Pf growth 48h: -1.9%; Sm TGR inh: 8.91µM*

How did O=C(NCCCc1ccccc1)N1CCOCC1 do in these assays?
SARS PLpro yeast: -0.7%; Pf growth 96h: 2.0%; Pf growth 48h: 12.6%; Sm TGR inh: 21.4%

What do the screens show for `O=C(O)C1=C[C@H](c2ccc(Br)cc2)C[C@H](OCc2ccc(CO)cc2)O1`?
SARS PLpro yeast: -0.8%; Pf growth 96h: 36.1%; Pf growth 48h: 42.8%; Sm TGR inh: 31.6µM*

How did CC12CCC3C(CC=C4CC(O)CCC43C)C1C/C(=C\c1cccc(F)c1)C2=O (centres undefined) do in these assays?
SARS PLpro yeast: -1.7%; Pf growth 96h: 11.7µM*; Pf growth 48h: inconclusive; Sm TGR inh: 4.9%

Results for Cc1cc(=O)c(C(=O)Nc2cccc(C(=O)NC3CC3)c2)nn1-c1ccccc1Cl ?
SARS PLpro yeast: 1.7%; Pf growth 96h: 7.38µM*; Pf growth 48h: inconclusive; Sm TGR inh: 4.5%

What do the screens show for `CCn1c(-c2cc3ccccc3cc2O)n[nH]c1=S`?
SARS PLpro yeast: 4.9%; Pf growth 96h: 95.0%; Sm TGR inh: 0.8%

Results for CCN(CC)CCCNC(=O)c1cn(CC)c2ccc(S(=O)(=O)N3CCc4ccccc4C3)cc2c1=O ?
SARS PLpro yeast: -3.0%; Pf growth 96h: inconclusive; Pf growth 48h: -16.1%; Sm TGR inh: 0.4%

Results for COc1ccc(S(=O)(=O)N2CCN(c3nc4ccccc4nc3-n3nc(C)cc3C)CC2)cc1 ?
SARS PLpro yeast: 4.9%; Pf growth 96h: 9.28µM*; Pf growth 48h: inconclusive; Sm TGR inh: 0.2%

What do the screens show for `COc1ccc(NS(=O)(=O)c2cc(NC(=O)/C=C/c3cc(OC)ccc3OC)ccc2N2CCCCC2)cc1`?
SARS PLpro yeast: 0.2%; Pf growth 96h: 2.62µM*; Pf growth 48h: 4.15µM*; Sm TGR inh: 1.5%

What do the screens show for `CC(=O)Nc1ccc(C(=O)OCC(=O)N(c2ccccc2)C2CCS(=O)(=O)C2)cc1` (centres undefined)?
SARS PLpro yeast: -10.1%; Pf growth 96h: 1.9%; Pf growth 48h: -12.3%; Sm TGR inh: -7.4%

What do the screens show for `CCN(CC)c1ccc(C2Nc3cccc4cccc(c34)N2)cc1`?
SARS PLpro yeast: 2.2%; Pf growth 96h: inconclusive; Pf growth 48h: 10.4µM*; Sm TGR inh: -54.2%

How did CCOC(=O)c1c(C)[nH]c(CCC(=O)Nc2ccc(Cl)cc2C)c1C do in these assays?
Sm TGR inh: 2.9%

What do the screens show for `COc1ccccc1NC(=O)CSc1nnc(COc2ccc(Cl)cc2)n1Cc1ccco1`?
SARS PLpro yeast: -7.6%; Pf growth 96h: -0.2%; Pf growth 48h: inconclusive; Sm TGR inh: inconclusive

What do the screens show for `COc1ccc(C(O)(CCc2ccccc2)CCN2CCCCC2)cc1` (centres undefined)?
SARS PLpro yeast: 15.3%; Pf growth 96h: 9.3%; Pf growth 48h: inconclusive; Sm TGR inh: 2.82µM*

Results for CN(CC(=O)Nc1cccc(F)c1)C(=O)CCc1nc2ccccc2c(=O)[nH]1 ?
SARS PLpro yeast: 2.7%; Pf growth 96h: -25.8%; Pf growth 48h: 10.0%; Sm TGR inh: 0.3%

How did CCCCC(=O)NC(c1ccco1)c1cc(Cl)c2cccnc2c1O (centres undefined) do in these assays?
SARS PLpro yeast: 1.1%; Pf growth 96h: 29.1%; Pf growth 48h: inconclusive; Sm TGR inh: -0.4%

What do the screens show for `CN(C)c1ccc(/C=C2\CCC/C(=C\c3ccccc3)C2=O)cc1`?
SARS PLpro yeast: -29.5%; Pf growth 96h: inconclusive; Pf growth 48h: inconclusive; Sm TGR inh: -25.7%

Results for O=C1c2cccnc2C(=O)N1Cc1ccc(Cl)cc1 ?
SARS PLpro yeast: -0.5%; Pf growth 96h: 1.65µM*; Pf growth 48h: 0.8%; Sm TGR inh: -0.1%

How did COc1ccccc1N1CCN(C(c2ccccc2)c2nnnn2CCc2ccccc2)CC1 (centres undefined) do in these assays?
SARS PLpro yeast: -18.7%; Pf growth 96h: -6.4%; Pf growth 48h: 10.4µM*; Sm TGR inh: -8.8%

Results for CCOC(=O)c1ccccc1NC(=O)Cc1sc(-c2cccnc2)nc1-c1ccc(C)cc1 ?
SARS PLpro yeast: 0.4%; Pf growth 96h: 2.62µM*; Pf growth 48h: 4.15µM*; Sm TGR inh: -7.6%

How did Cc1ccc(C)c(OCCC(=O)OCC(=O)Nc2ccc(N3CCOCC3)cc2)c1 do in these assays?
SARS PLpro yeast: -4.5%; Pf growth 96h: 64.9%; Pf growth 48h: 56.0%; Sm TGR inh: -1.7%

How did CCOC(=O)c1ccc(N2C(=O)c3n[nH]c(-c4cccs4)c3C2c2ccc(OC)cc2OC)cc1 (centres undefined) do in these assays?
Sm TGR inh: 10.7%

How did O=C(c1cc(-c2ccc(Br)cc2)n[nH]1)N1CCN(C(=O)c2ccccc2Br)CC1 do in these assays?
SARS PLpro yeast: 4.0%; Pf growth 96h: -15.4%; Pf growth 48h: 9.28µM*; Sm TGR inh: 7.5%

Results for O=C(CSc1ccccc1F)NC(=O)NCc1ccco1 ?
SARS PLpro yeast: -0.3%; Pf growth 96h: 32.5%; Pf growth 48h: -10.5%; Sm TGR inh: inconclusive

What do the screens show for `CCn1c(-c2cc(-c3cc(C)ccc3C)nc3ccccc23)n[nH]c1=S`?
SARS PLpro yeast: 9.0%; Pf growth 96h: 2.62µM*; Pf growth 48h: inconclusive; Sm TGR inh: 18.3%

How did CCS(=O)(=O)N1CCC(C(=O)NC2CCCCCCC2)CC1 do in these assays?
SARS PLpro yeast: 2.4%; Pf growth 96h: -15.7%; Pf growth 48h: 3.3%; Sm TGR inh: 1.3%
